Among all 48,000 compounds or so, about 13,000 (27%) showed an effect of 50% or more. The list shows a part of the results.
The compounds below were run on Wolbachia pipientis (assay: Anti-Wolbachia Cell-Based Screen). Conditions: 5 µM.
Format: functional
Parameters: scale not given: in the data most compounds retested in dose-response had high values

Structure (SMILES) | Percent Effect [%]
CCC1CN(CC(=O)NCCC#N)CCO1 (centres undefined) | -6.003
COc1ccc(-n2ncc(C(C)NC3CCOCC3)c2C)cc1 (centres undefined) | -6.318
Cc1nc2cc(=O)[nH]n2c(C)c1CNC(=O)C(C)Cc1ccccc1 (centres undefined) | -3.98
O=C(Nc1ccc(N2CCOCC2)nc1)N1CCc2sccc2C1 | -5.037
O=C(c1cncc(N2CCC3(CCCNC3)C2)n1)N1CCCC1 (centres undefined) | 43.3
COc1ncnc2c1CCN(CC1CCOC1)CC2 (centres undefined) | -41.04
Cc1cnc(C(=O)N2CCN(Cc3csc(C)n3)CC2)cn1 | 75.58
Cc1ncc(CN2CCCC(c3cc(C(N)=O)[nH]n3)C2)s1 (centres undefined) | 121.8
Cc1nc(CCCNC(=O)Nc2cc(F)cc(F)c2)n[nH]1 | 105.8
CS(=O)(=O)N1Cc2cnn(CC3CC3)c2C(COCC2CC2)C1.O=C(O)C(F)(F)F (centres undefined) | -10.17
COCCCN(C)C(=O)c1cccc(Nc2cnccn2)c1 | 100
COc1ccc(-c2nc(CN3CCc4c(ncn4C)C3)cs2)cc1 | 30.48
Cc1csc(CN(C)C2CCN(c3sccc3C#N)C2=O)n1 (centres undefined) | 9.47
Cn1nc(COCC2CC2)c2c1CN(CC1CC1)CC2.O=C(O)C(F)(F)F.O=C(O)C(F)(F)F | 100.4
Cc1nn(C)c(C)c1OCC(=O)NCC(O)c1ccco1 (centres undefined) | 9.29
CCN(CC1CCOC1)C(=O)Nc1ccc(-n2cncn2)nc1 (centres undefined) | -5.162
CN(Cc1nc2ccccc2[nH]1)C(=O)CN(C)c1ccccc1 | -21.88
COc1ncnc2c1CCN(C(=O)NCc1cccnc1)CC2.O=C(O)C(F)(F)F | 5.156
CCOc1ccccc1C(=O)Nn1c(C)cc(C)cc1=O | 121
Cc1occc1C(=O)NCc1ccc(N2CCCC(C(N)=O)C2)cc1 (centres undefined) | -5.63
COc1ccc(NC(=O)CSc2nncn2-n2cccc2)c(OC)c1 | 89.78
CC(c1nc(C2CC2)no1)N1CCN(CCN2CCCC2=O)CC1 (centres undefined) | 130.5
COC(=O)c1ccc(N(C)C2CCC2)nn1 | -14.02
N#Cc1cccc(N2CCCC3(C2)CN(c2ncccn2)CCO3)n1.O=C(O)C(F)(F)F (centres undefined) | -0.7909
CC(=O)N1CCCC1c1ccc(-c2c(C)noc2C)cn1 (centres undefined) | -2.111
COc1cc2c(cc1OC)CN(C(=O)Cn1nc(C)cc1C)CC2 | 1.135

Structure (SMILES) | Percent Effect [%]
CC(=O)Nc1ccc2nc(CN(C)Cc3noc(C)n3)ccc2c1 | 88.54
Cc1ccc2nc(CN3CCCCC3CCn3cccn3)cn2c1 (centres undefined) | 89.18
Cc1csc(C(C)(C)NCCNS(C)(=O)=O)n1 | -2.878
O=C(O)C(F)(F)F.O=C(c1cnccn1)N1CCCC2(COCCN(CC3CC3)C2)C1 (centres undefined) | -6.241
Cc1ccc(OCC2CCCN(c3nc(CO)cs3)C2)cc1 (centres undefined) | 87.49
CC(=O)N1CCC(C(=O)NCCc2c[nH]c3cc(C)ccc23)CC1 | 104
O=C(CCc1nccs1)N1CCCC(n2cccn2)C1 (centres undefined) | 73.36
Cc1nn(C)cc1C(=O)N1CCCC(n2nnc3cc(F)ccc32)C1 (centres undefined) | 70.61
Cc1ccc(C2CCCN(S(=O)(=O)N3CCOCC3)C2)nc1 (centres undefined) | 122.5
COc1ccccc1OCC(=O)Nc1ncccc1C | -10
Cc1ccc(CSc2nc(N)cc(NCCS(=O)(=O)N(C)C)n2)cc1 | 94.01
O=C(O)C1CCCN(c2nc3c(-c4ccccc4)csc3c(=O)[nH]2)C1 (centres undefined) | 5.88
Cc1cccc(N(CCC(N)=O)C(=O)c2ccnc(C)n2)c1 | -10.53
O=C(OC1CCC1)c1ncccc1C(F)(F)F | -15.91
OC(c1cccs1)C1CCN(c2ncccn2)CC1 (centres undefined) | 0.2293
Cc1nc(Cn2c3c(ccc2=O)CCN(CC2CC2)CC3)cs1.O=C(O)C(F)(F)F.O=C(O)C(F)(F)F | 7.996
COc1ccsc1C(=O)N1CCCN(Cc2cscn2)CC1 | 127
CS(=O)(=O)N1CC[C@H](c2nc3ccc(C(F)(F)F)cc3[nH]2)C1 | 11.72
CC(NC(=O)NCCc1cnn(C)c1)c1ccc(Cl)s1 (centres undefined) | 7.772
CC(C)(C)C(Cn1cccn1)NC(=O)c1ccco1 (centres undefined) | 126.5
CC[C@@H]1N(Cc2ccoc2)CCC[C@]12CCC(=O)N2CCOC.O=C(O)C(F)(F)F | 119.5
COc1ccccc1CCNC(=O)NC(C)COCC(F)(F)F (centres undefined) | -18.36
CN1CCCC(CNC(=O)N2CCN(Cc3ccon3)CC2)C1 (centres undefined) | -11.04
COc1cc(CCC(=O)N2CCC(c3cc4ncccc4[nH]3)CC2)on1 | 86.08
Cc1cc(S(=O)(=O)NCC(O)c2sccc2C)ccc1F (centres undefined) | 4.369
C=C(C)COc1ccccc1NC(=O)NC1CCOCC1 | -8.907

Structure (SMILES) | Percent Effect [%]
CC(=O)N1CCC(c2nnc3ccc(C(=O)NC(C)C)cn23)C1 (centres undefined) | 15.69
CC(NCCN1CCC(N(C)C)CC1)c1ccc(Cl)s1 (centres undefined) | 1.149
CN1CCN(C(=O)c2nc3c(s2)CCCN3C(=O)C2CC2)CC1.O=C(O)C(F)(F)F | -2.349
Cc1cccc2nc(CN3CCCC(Cn4ccnn4)C3)cc(=O)n12 (centres undefined) | -2.392
O=C(CCCn1cncn1)N1CCCCC1c1nccs1 (centres undefined) | -0.08053
CC(C)c1nc2n(n1)CC(NCC(=O)N(C)Cc1cccs1)CC2 (centres undefined) | -0.7675
CCN(CCO)C(=O)C1CCC(=O)N(Cc2cccc(OC)c2)C1 (centres undefined) | 4.416
Cc1nnc(C(C)Nc2cccc(COCCc3ccccc3)c2)o1 (centres undefined) | -2.129
O=C(NCc1ccccn1)[C@@]12CCO[C@@H]1CCN(Cc1ccccn1)C2.O=C(O)C(F)(F)F.O=C(O)C(F)(F)F.O=C(O)C(F)(F)F | 100.7
Cc1ccccc1CN1CC[C@@]2(O)CCN(C(=O)C3CCC3)C[C@H]2C1 | -8.444
CC(C)N(CCSc1ncnc2[nH]ncc12)C(C)C | -23.68
NC(=O)C1CCN(Cn2nc(-c3ccc(F)cc3)oc2=O)CC1 | -1.438
CN(C)S(=O)(=O)N1CCC2(CC1)CC(Oc1ccccn1)CO2.O=C(O)C(F)(F)F (centres undefined) | -11.89
CC(CNc1cncc(-n2cccn2)n1)N(C)c1ccccc1 (centres undefined) | 0.6159
O=C1N[C@@H]2CCN(C(=O)C3CCC3)[C@@H]2C(=O)N1c1ccc(F)cc1 | 10.21
COCCC(=O)N1CCC2(CCN(Cc3ccc(C)cc3)CC2)C1.O=C(O)C(F)(F)F | -24.32
c1ccc(CCCN2CCCC2Cn2cncn2)cc1 (centres undefined) | 145.7
CC(C)NS(=O)(=O)c1cc(C(=O)O)cc(-c2ccccc2CN(C)C)c1 | 9.283
Cn1nc(CNC(=O)NCc2ccc(Cl)cc2)c2c1CCOC2 | -8.693
Fc1cccnc1Oc1cc(F)c(CN2CCCC2)c(Cl)c1 | 96.1
COCCn1cc(NC(=O)NC(C)CCc2ccccc2)ccc1=O (centres undefined) | -2.537
O=C1N(CC2CC2)C2(CCSCC2)NC12CCCC2 | -1.128
COc1cc(CNC(=O)Nc2nnc(C(F)(F)F)s2)ccc1O | -18.17
Cc1nc(CN2CCC3(CC2)CC(c2cccnc2)C(=O)N3C)cs1.O=C(O)C(F)(F)F.O=C(O)C(F)(F)F (centres undefined) | 114.5
CNS(=O)(=O)c1cccc(CNC(=O)c2c(C)oc(C)c2C)c1 | 20.61
CC(C)(C)OC(=O)Cn1nc(C2CC2)cc(C(F)(F)F)c1=O | 2.885

Structure (SMILES) | Percent Effect [%]
CCCS(=O)(=O)N1C[C@@H]2CC[C@H](C1)N(Cc1cscn1)C2=O | -56.87
COc1ccc2c(c1)OC1(CCN(Cc3ccccc3C)CC1)CC2=O | 114.8
CCN1CCC(CC(=O)NCC(O)c2ccc3ccccc3c2)CC1 (centres undefined) | -0.749
Cc1csc(C(=O)NCCN2CCC(c3cccs3)CC2)c1 | 131.4
COCC1CN(C(=O)Cc2ccccn2)Cc2ncn(C)c21 (centres undefined) | -6.541
Cc1noc(C)c1CN1CCC2(CC1)C(c1cnn(C)c1)CC(=O)N2C.O=C(O)C(F)(F)F (centres undefined) | 113.4
Cc1nc(C)n(CC2CN(c3ncccn3)Cc3nccn3C2)n1 (centres undefined) | 9.978
Cc1[nH]nc2ncc(C(=O)N3CCN(CC(C)C)CC3)cc12 | 0.1242
COC1CCN(CCNC(=O)NC(C)c2cccc(Cl)c2)CC1 (centres undefined) | 14.59
O=C(CN1CCOC1=O)N(Cc1ccccc1)Cc1nccs1 | 101.3
O=C(NC[C@H]1OC[C@@H](NC2COC2)[C@@H]1O)C1CCCC1 | -18.2
COc1ccc(OCCN(C)C(=O)c2ccc(OC)cc2O)cc1 | 93.52
N#Cc1cc2c(nc1SCc1cc(O)nc(O)n1)CCCCC2 | 128.9
COc1ncccc1CNC(=O)N(Cc1ccccc1F)C1CC1 | -13.4
Cc1cc(N2CCN(C(=O)CCc3scnc3C)CC2)nc(N)n1 | 8.877
O=C1CCC(c2nc(C3CCN(C(=O)C4CC4)CC3)no2)N1 (centres undefined) | 107.7
Cc1nc2[nH]cnc(NCCN3CCOCC3)c-2n1 | 110.5
CN(CCN1CCCCC1=O)Cc1cc2cc3c(cc2[nH]c1=O)OCO3 | 9.765
Cc1nc(CNC(C(=O)N2CCOCC2)c2ccccc2)cs1 (centres undefined) | -4.254
CNS(=O)(=O)Cc1ccc(CNC(=O)c2ccc(C)[nH]c2=O)cc1 | 6.775
Nc1cc(-c2cc(C(=O)O)ccc2Cl)c2cc[nH]c2n1 | 2.257
COCCN1CCn2c(CN(C)C(C)C)cnc2C1.O=C(O)C(F)(F)F.O=C(O)C(F)(F)F | 115.3
CC(C)(C)c1nc(CN(Cc2cccs2)C2CCS(=O)(=O)C2)no1 (centres undefined) | 9.766
Cc1cc(C(=O)Nc2cnn(CC(=O)NC3CCCC3)c2)c(C)s1 | 2.888
Cn1cc(N2C[C@@H]3CN(Cc4ccoc4)C[C@@H]3C2=O)cn1.O=C(O)C(F)(F)F | -5.785
CC(NC(=O)c1ccc(C(N)=O)cc1)c1cccc(N2CCOC2=O)c1 (centres undefined) | 7.135
